{
  "source": "PubChem BioAssay (EPA / NIEHS)",
  "note": "Results filed as inconclusive are left out. Activity calls are given as the source filed them. The calls were made as follows: active = hit-call score of the fitted dose curve at least 0.9, where 1 is the maximum; inconclusive = response in the unintended direction; inactive = score below 0.9.",
  "data": [
    {"biological_target": "Hepatocyte nuclear factor 4-alpha (Homo sapiens) (UniProt P41235)", "sequence (P41235 whole entry, looked up)": "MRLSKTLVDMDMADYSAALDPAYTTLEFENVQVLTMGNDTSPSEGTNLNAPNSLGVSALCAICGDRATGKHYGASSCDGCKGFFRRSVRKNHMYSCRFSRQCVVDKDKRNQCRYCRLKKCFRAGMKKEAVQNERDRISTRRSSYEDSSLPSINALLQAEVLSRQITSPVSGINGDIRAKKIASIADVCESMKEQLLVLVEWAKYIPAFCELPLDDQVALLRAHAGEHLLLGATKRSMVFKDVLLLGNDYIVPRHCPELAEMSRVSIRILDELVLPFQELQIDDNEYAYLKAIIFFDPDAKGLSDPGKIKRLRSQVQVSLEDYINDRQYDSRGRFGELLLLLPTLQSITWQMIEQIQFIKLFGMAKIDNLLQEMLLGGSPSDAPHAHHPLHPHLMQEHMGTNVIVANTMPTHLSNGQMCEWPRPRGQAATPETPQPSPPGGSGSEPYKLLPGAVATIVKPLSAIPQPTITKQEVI", "assay": "ATG_HNF4a_TRANS: Attagene TRANS-FACTORIAL HepG2 Assay for human Hepatocyte Nuclear Factor 4 alpha (HNF4a) (AID 2282982)", "details": "HepG2 HNF4a transactivation reporter, mRNA readout", "experimental": "ATG_TRANS is a cell-based, multiplexed-readout assay that uses HepG2, a human liver cell line, with measurements taken at 24 hours after chemical dosing in a 24-well plate.ATG_HNF4a_TRANS is one of 30 assay component(s) measured or calculated from the ATG_TRANS assay. It is designed to make measurements of mRNA induction, a form of inducible reporter, as detected with fluorescence intensity signals by Reverse transcription polymerase chain reaction (RT-PCR) and Capillary electrophoresis technology.Data from the assay component ATG_HNF4a_TRANS was analyzed into 1 assay endpoint. This assay endpoint, ATG_HNF4a_TRANS, was analyzed in the positive analysis fitting direction relative to DMSO as the negative control and baseline of activity. Using a type of inducible reporter, measures of mRNA for gain-of-signal activity can be used to understand the reporter gene at the transcription factor-level as they relate to the gene HNF4A. Furthermore, this assay endpoint can be referred to as a primary readout, because this assay has produced multiple assay endpoints where this one serves a reporter gene function. To generalize the intended target to other relatable targets, this assay endpoint is annotated to the nuclear receptor intended target family, where the subfamily is orphan.\nHuman liver HepG2 cells are transiently transfected with multiple reporter transcription units (MRTUs) in 6-well plates using FuGene 6 reagent (Roche; 3 ml FuGene/1 mg DNA). The MRTU constructs are regulated by a cis-regulating element (promoter). […] A major difference between the CIS and TRANS system is that in CIS activities of endogenous TFs are measured, whereas the TRANS assay evaluates changes in activities of exogenous, chimeric NR-Gal4 proteins. […] At the end of 24 hour incubation, total RNA was isolated using TriZol reagent (Invitrogen). The isolated RNA is then reverse-transcribed using oligo(dT) primer and Mo-MLV reverse transcriptase (Invitrogen) with DNAse I (Ambion) treatment for 30 min. The one-tenth of the produced cDNA was amplified by PCR using Taq DNA polymerase (Invitrogen) and two reporter sequence-specific primers. The PCR products were fluorescently labeled by primer extension with 6-arboxyfluorescein (6-FAM) 5'-labeled reporter sequence-specific primer (2 min at 95 C, 20 s at 68 C and 10 min at 72 C) and these products were digested with 5U of HpaI (New England Biolabs) for 2h at 37 C. The fragments were purified using Qiaquick PCR columns (Qiagen), analyzed on an ABI 3130xL genetic analyzer (Applied Biosystems) with peak positions identified by using a set of X-rhodamine (ROX)-labeled MapMarker1000 molecular weight standards (BioVentures). The raw capillary electrophoresis data was processed using Attagraph software (Attagene).", "values": [
      {"compound": "c1ccc2c(c1)[nH]c1ccccc12", "outcome": "inactive"},
      {"compound": "O=c1c(O)c(-c2ccc(O)cc2O)oc2cc(O)cc(O)c12", "outcome": "inactive"},
      {"compound": "Oc1ccc(/C=C/c2cc(O)cc(O)c2)cc1", "outcome": "inactive"},
      {"compound": "Cc1ccc(S(=O)(=O)N=C=O)cc1", "outcome": "inactive"},
      {"compound": "c1ccc2sc(SSN3CCOCC3)nc2c1", "outcome": "inactive"},
      {"compound": "Nc1ccc(O)c([N+](=O)[O-])c1", "outcome": "inactive"},
      {"compound": "CC(C)(C)N", "outcome": "inactive"},
      {"compound": "CCCCC(=O)O", "outcome": "inactive"},
      {"compound": "COC(=O)c1ccccc1C", "outcome": "inactive"},
      {"compound": "C/C=C/C=C/CCCCCCCO", "outcome": "inactive"},
      {"compound": "O=C(O)c1cc(O)c2ccccc2c1O", "outcome": "inactive"},
      {"compound": "CCCCNC(=S)NCCCC", "outcome": "inactive"},
      {"compound": "COc1ccc(-c2coc3cc(O)cc(O)c3c2=O)cc1", "outcome": "inactive"},
      {"compound": "COC(=O)c1ccc(C(=O)OC)c(C(=O)OC)c1", "outcome": "inactive"},
      {"compound": "CC(=O)OC1CCCCC1", "outcome": "inactive"},
      {"compound": "CCN(CC)c1cccc(C)c1", "outcome": "inactive"},
      {"compound": "CCC(C)C(=O)OC", "note": "(stereo not given)", "outcome": "inactive"},
      {"compound": "C=C(C)C(=O)OCCCCCCCCCCCC", "outcome": "inactive"},
      {"compound": "Nc1cccc(N)n1", "outcome": "inactive"},
      {"compound": "Clc1cc(Cl)c(Cl)c(Cl)c1Cl", "outcome": "inactive"},
      {"compound": "Cc1ccccc1CCO", "outcome": "inactive"},
      {"compound": "c1ccc2cnccc2c1", "outcome": "inactive"},
      {"compound": "Cc1noc(NS(=O)(=O)c2ccc(N)cc2)c1C", "outcome": "inactive"},
      {"compound": "CC/C=C\\C/C=C\\C/C=C\\CCCCCCCC(=O)OC", "outcome": "inactive"},
      {"compound": "CCCCCCCCCC[N+](C)(CCCCCCCCCC)CCC[Si](OC)(OC)OC", "outcome": "inactive"},
      {"compound": "CC(Cl)COP(=O)(OCC(C)Cl)OCC(C)Cl", "note": "(stereo not given)", "outcome": "inactive"},
      {"compound": "CCc1cccc(C)c1N", "outcome": "inactive"},
      {"compound": "CC1=CCC2CC1C2(C)C", "note": "(stereo not given)", "outcome": "inactive"},
      {"compound": "C=CCCCCCCCCOC(C)=O", "outcome": "inactive"},
      {"compound": "CN(C)Cc1cc(CN(C)C)c(O)c(CN(C)C)c1", "outcome": "inactive"},
      {"compound": "CCCC=C(C=O)CC", "outcome": "inactive"},
      {"compound": "CC(C)(CO)C(O)C(=O)NCCCO", "note": "(stereo not given)", "outcome": "inactive"},
      {"compound": "CCCSSCCC", "outcome": "inactive"},
      {"compound": "O=S(=O)(O)c1ccc(Nc2nc(Nc3ccc(C=Cc4ccc(Nc5nc(Nc6ccc(S(=O)(=O)O)cc6)nc(N(CCO)CCO)n5)cc4S(=O)(=O)O)c(S(=O)(=O)O)c3)nc(N(CCO)CCO)n2)cc1", "outcome": "inactive"},
      {"compound": "Cc1cc(C)c(C=O)c(C)c1", "outcome": "inactive"},
      {"compound": "CCOC(=O)[C@H](O)[C@@H](O)C(=O)OCC", "outcome": "inactive"},
      {"compound": "Cn1cccc1", "outcome": "inactive"},
      {"compound": "CCCCCCCCCCCCCc1ccccc1", "outcome": "inactive"},
      {"compound": "CC(C)=CCl", "outcome": "inactive"},
      {"compound": "C=CC(=O)O[C@H]1C[C@@H]2CC[C@@]1(C)C2(C)C", "outcome": "inactive"}
    ]}
  ]
}
